# A collection of fitness landscapes (doi:10.1126/science.1257360)
# In all, about 140,000 sequences were measured (“enrichment ratio after two sorts for PhoP signalling”: median about 0, highest 2% from about 11 on). The entries come from a sample that favours the highest values as a whole.
# B1: PhoQ; a variant is named by its letters at X, in order, P23837 (parent)
# chain: MKKLLRLFFPLSLRVRFLLATAAVVLVLSLAYGMVALIGYSVSFDKTTFRLLRGESNLFYTLAKWENNKLHVELPENIDKQSPTMTLIYDENGQLLWAQRDVPWLMKMIQPDWLKSNGFHEIEADVNDTSLLLSGDHSIQQQLQEVREDDDDAEMTHSVAVNVYPATSRMPKLTIVVVDTIPVELKSSYMVWSWFIYVLSANLLLVIPLLWVAAWWSLRPIEALAKEVRELEEHNRELLNPATTRELTSLVRNLNRLLKSERERYDKYRTTLTDLTHSLKTPLXXLQXXLRSLRSEKMSVSDAEPVMLEQISRISQQIGYYLHRASMRGGTLLSRELHPVAPLLDNLTSALNKVYQRKGVNISLDISPEISFVGEQNDFVEVMGNVLDNACKYCLEFVEISARQTDEHLYIVVEDDGPGIPLSKREVIFDRGQRVDTLRPGQGVGLAVAREITEQYEGKIVAGESMLGGARMEVIFGRQHSAPKDE
# Variants of: B1
# Assay: enrichment ratio after two sorts for PhoP signalling (ratio (wild type AVST 3.29)); higher = more functional
# Conditions: with PhoP (E. coli)
row,Variant,enrichment ratio
1,LEAH,0.895
2,TEQC,9.21
3,FELK,≤ 0.25
4,FTPI,≤ 0.25
5,MFEY,≤ 0.25
6,WMWW,≤ 0.25
7,NSSG,≤ 0.25
8,TFSG,13.9
9,HFSG,≤ 0.25
10,PFSG,≤ 0.25
11,PGSG,≤ 0.25
12,TTSG,19.5
13,TSSG,14.4
14,KQSG,≤ 0.25
15,KSSG,≤ 0.25
16,GGSG,≤ 0.25
17,YTSG,≤ 0.25
18,TGSG,16.4
19,MWFY,≤ 0.25
20,SQPK,≤ 0.25
21,VRWV,≤ 0.25
22,SYQC,≤ 0.25
23,RTQR,≤ 0.25
24,GNSG,13.2
25,SPSG,≤ 0.25
26,GVSG,7.26

row,Variant,enrichment ratio
1,GISG,8.5
2,HCSG,≤ 0.25
3,TVSG,20.3
4,WDLS,≤ 0.25
5,DAKY,≤ 0.25
6,NIQR,≤ 0.25
7,AHLG,6.95
8,AFLG,15.7
9,NHLG,≤ 0.25
10,AQLG,18.8
11,AFFG,≤ 0.25
12,KKLG,≤ 0.25
13,AILG,15.7
14,SHLG,10.8
15,AFTG,5.35
16,ADLG,3.46
17,APLG,≤ 0.25
18,THLG,14.4
19,MEPF,≤ 0.25
20,WCFV,≤ 0.25
21,GSFI,≤ 0.25
22,RMTQ,≤ 0.25
23,YEWD,≤ 0.25
24,LWMC,≤ 0.25
25,QNWS,8.87
26,PPKF,≤ 0.25

row,Variant,enrichment ratio
1,WPCT,≤ 0.25
2,SLTH,5.18
3,NKDQ,≤ 0.25
4,FHGD,≤ 0.25
5,ATLG,12.3
6,NMLG,≤ 0.25
7,VRLG,≤ 0.25
8,TTLG,10.6
9,TMLG,11.6
10,DMLG,≤ 0.25
11,YTLG,6.93
12,ASLG,18.2
13,FSLG,8.53
14,RQGG,≤ 0.25
15,RQFP,≤ 0.25
16,PNPW,≤ 0.25
17,RIWK,≤ 0.25
18,NTQW,≤ 0.25
19,QDPH,≤ 0.25
20,RWEP,≤ 0.25
21,KYTN,≤ 0.25
22,THTN,4.21
23,TMTN,13.4
24,STTN,19.3
25,VHTN,≤ 0.25
26,AMTN,27.1

row,Variant,enrichment ratio
1,NMTN,≤ 0.25
2,SQTN,8.46
3,WITN,≤ 0.25
4,DMTN,≤ 0.25
5,VLTN,≤ 0.25
6,GHTN,12.9
7,YVCF,0.805
8,PGGT,≤ 0.25
9,RGRC,≤ 0.25
10,FMKW,≤ 0.25
11,TWYE,≤ 0.25
12,YSAH,≤ 0.25
13,HNNM,≤ 0.25
14,QGTS,≤ 0.25
15,YTTN,≤ 0.25
16,GTTN,≤ 0.25
17,TETN,24.4
18,VCTN,≤ 0.25
19,KCTN,≤ 0.25
20,SVTN,16.4
21,ATTN,20.6
22,TCTN,22.5
23,SPTN,≤ 0.25
24,NETN,≤ 0.25
25,DETN,≤ 0.25
26,KFTN,≤ 0.25

row,Variant,enrichment ratio
1,RCRT,≤ 0.25
2,YSIQ,≤ 0.25
3,WKRH,≤ 0.25
4,LAIW,≤ 0.25
5,NWSE,≤ 0.25
6,LYIV,≤ 0.25
7,WHIR,≤ 0.25
8,YPIA,≤ 0.25
9,GPAN,≤ 0.25
10,AITN,22.4
11,KSTN,≤ 0.25
12,AKTN,≤ 0.25
13,FIQE,≤ 0.25
14,GTVS,≤ 0.25
15,GYMI,≤ 0.25
16,GIGD,≤ 0.25
17,GIVI,6.54
18,GNVI,14.7
19,GIFA,≤ 0.25
20,GCVI,≤ 0.25
21,GIMI,25.7
22,GTMI,≤ 0.25
23,GNMI,46.4
24,EHCK,≤ 0.25
25,DQHH,≤ 0.25
26,AQEG,≤ 0.25

row,Variant,enrichment ratio
1,LKYY,≤ 0.25
2,FGWK,≤ 0.25
3,SEER,≤ 0.25
4,RPGL,≤ 0.25
5,QPNH,≤ 0.25
6,QENH,70.4
7,QQNS,8.87
8,QQNH,12.7
9,QLNH,≤ 0.25
10,QQSH,≤ 0.25
11,HNFM,≤ 0.25
12,KEFR,≤ 0.25
13,THMP,≤ 0.25
14,HPVY,≤ 0.25
15,MNCR,≤ 0.25
16,RSFL,≤ 0.25
17,YTFQ,≤ 0.25
18,TINS,9.25
19,TIQM,48.5
20,TIWM,≤ 0.25
21,RIQM,≤ 0.25
22,TINY,≤ 0.25
23,TINM,15.1
24,AIQM,≤ 0.25
25,TIYM,2.83
26,TIGM,21.8

row,Variant,enrichment ratio
1,TIPM,≤ 0.25
2,TICK,1.1
3,TITM,17.6
4,PGVE,≤ 0.25
5,FAIN,0.294
6,WTRP,≤ 0.25
7,TKVF,3.68
8,ANGQ,≤ 0.25
9,SYDT,≤ 0.25
10,PICE,≤ 0.25
11,LWID,≤ 0.25
12,FPRV,≤ 0.25
13,TRYF,≤ 0.25
14,GPCS,≤ 0.25
15,NCLV,1.12
16,AANL,≤ 0.25
17,AACK,≤ 0.25
18,AAAI,1.63
19,KACV,≤ 0.25
20,AACE,6.4
21,ANCV,3.79
22,AACI,12.2
23,AACA,7.7
24,AACL,11.3
25,IACL,≤ 0.25
26,AACV,16.2

row,Variant,enrichment ratio
1,AACS,17.3
2,NQPV,≤ 0.25
3,KGDN,≤ 0.25
4,WHVG,≤ 0.25
5,HKAD,≤ 0.25
6,LHMM,≤ 0.25
7,SKQW,≤ 0.25
8,QCCL,≤ 0.25
9,LETR,≤ 0.25
10,DAMY,≤ 0.25
11,MRVV,≤ 0.25
12,ASVK,0.907
13,ASVL,16.7
14,ASHQ,≤ 0.25
15,ASTD,≤ 0.25
16,ASVY,2.98
17,ASVV,14.5
18,ASMQ,29.9
19,ASRL,≤ 0.25
20,ASVA,4.82
21,ASVT,15.2
22,KSVV,≤ 0.25
